Screening results: PubChem, National Center for Advancing Translational Sciences (NCATS)
Nrf2 block = Nrf2 qHTS screen for inhibitors. A549 ARE-Fluc reporter, luciferase luminescence, 18-24 h. Potency, µM (doses to about 46 µM), inactives show top-dose activity change, negative = inhibition, hits mostly inhibitors. actives 2.1% (n = 360,000). AID 504444, 2011; note: potency is the fitted concentration of half-maximal effect; % is set by controls: 0 for no effect and ±100 for the full control effect; nearly all actives have a fitted effect of over 60% in size
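In this cell-based qHTS, ARE-driven firefly luciferase in A549 cells reports Nrf2 activity; the luminescent signal after BugLite lysis is the measured value, with a prior CellTiter-Fluor read for cell health.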
LDHA inh = qHTS assay for inhibitors of human lactate dehydrogenase; purified LDHA, NADH/diaphorase-resazurin fluorescence; stronger effect = lower value; AID 1347041, 2019; L-lactate dehydrogenase A chain (Homo sapiens), P00338; actives 0.15% (n = 480,000); activity change, % (values are at about 110 or 230 µM); in the data active = activity change below about -30%; inconclusive = mostly about -25% to -30%;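 note: plate controls were DMSO wells for no effect and wells without enzyme for full effect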
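Human LDH5 at 2 nM final in Tris HCl pH 7.4 with 0.06 mM NADH and 0.2 mM pyruvate, reacted 5 minutes at room temperature. Remaining NADH coupled via diaphorase/resazurin; resorufin fluorescence read at 0 and 20 minutes, normalized to enzyme-free and DMSO wells.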
A549 tox = Nrf2 qHTS screen for inhibitors: counterscreen for cytotoxicity; Potency, µM (highest dose often 46 µM), for inactives: at the highest dose activity change, negative = cytotoxicity, hits mostly inhibitors; actives 0.16% (n = 390,000); A549 ARE-Fluc cells, CellTiter-Fluor viability, 18-24 h; note: potency is the fitted concentration of half-maximal effect; % is set by controls: 0 for no effect and ±100 for the full control effect
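Cytotoxicity counterscreen: CellTiter-Fluor fluorescence was measured in A549 ARE_Fluc cells after 18-24 h of compound exposure in a concentration series. The subsequent BugLite luminescent read reports ARE-luciferase activity.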
12-LOX inh = Primary qHTS assay for inhibitors of human arachidonate 12S-lipoxygenase (ALOX12): Round 2. actives 1.1% (n = 580,000). purified 12hLO, xylenol orange hydroperoxide absorbance. AID 1671190, 2021. Polyunsaturated fatty acid lipoxygenase ALOX12 (Homo sapiens), P18054. Potency, µM (top dose mostly 108 µM), without a hit: at the highest dose activity change, negative = inhibition, hits mostly inhibitors; note: potency is the fitted concentration of half-maximal effect; % is set by controls: 0 for no effect and ±100 for the full control effect
Target sequence (P18054 whole entry, looked up): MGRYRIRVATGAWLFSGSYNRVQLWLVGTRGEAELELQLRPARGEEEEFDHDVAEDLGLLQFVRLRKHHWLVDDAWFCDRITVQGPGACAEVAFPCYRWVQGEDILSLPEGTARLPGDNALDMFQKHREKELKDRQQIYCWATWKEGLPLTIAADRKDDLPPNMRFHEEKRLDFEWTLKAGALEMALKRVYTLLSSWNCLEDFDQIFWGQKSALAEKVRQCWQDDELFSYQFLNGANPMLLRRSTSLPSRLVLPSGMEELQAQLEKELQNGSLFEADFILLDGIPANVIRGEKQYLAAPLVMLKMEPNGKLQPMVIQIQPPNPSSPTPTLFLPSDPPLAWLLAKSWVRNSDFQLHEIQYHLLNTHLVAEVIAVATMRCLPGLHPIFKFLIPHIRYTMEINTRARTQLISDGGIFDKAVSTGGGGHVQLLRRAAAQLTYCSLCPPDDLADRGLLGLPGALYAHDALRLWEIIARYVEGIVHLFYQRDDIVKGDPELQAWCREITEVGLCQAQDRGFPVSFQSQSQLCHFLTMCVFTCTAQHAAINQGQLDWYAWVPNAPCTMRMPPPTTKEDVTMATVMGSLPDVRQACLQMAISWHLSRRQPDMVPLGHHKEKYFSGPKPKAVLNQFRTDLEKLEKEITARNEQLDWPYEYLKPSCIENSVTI
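Purified human 12hLO (150 nM final) in 25 mM Hepes, 0.01% Triton X-100, pH 7.0 was preincubated 15 min at room temperature with compound. Then 40 uM arachidonic acid was added, 30 min. Hydroperoxide was read by Fe-XO absorbance ratio 573/405 nm.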
Nrf2 activator = qHTS of Nrf2 Activators; AREc32 ARE-luciferase reporter (MCF7-derived line), luminescence, 24 h; Potency, µM (highest dose often 46.1 µM), without a hit: top-dose activation, actives largely listed as activators; actives 0.31% (n = 410,000); AID 624171, 2012; note: potency is the fitted concentration of half-maximal effect; % of control where 0% means no effect; nearly all actives have a fitted effect of over 65% in size
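Quantitative high-throughput format: AREc32 reporter cells, 1000 per well, received compound by pin transfer and were incubated 24 hr at 37 deg C, 5% CO2, before Steady-Glo luminescence detection.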
mIDH1 inhibitor = qHTS for Inhibitors of mutant isocitrate dehydrogenase 1 (IDH1): qHTS | Isocitrate dehydrogenase [NADP] cytoplasmic (Homo sapiens), O75874 | IDH1-R132H enzyme, NADPH consumption, diaphorase/resazurin fluorescence | Potency, µM (highest dose often 76.6 µM), without a hit: at the top dose activity change, negative = inhibition, actives largely listed as inhibitors | actives 0.093% (n = 390,000) | AID 602179, 2012; note: potency is the fitted concentration of half-maximal effect; % is set by controls: 0 for no effect and ±100 for the full control effect; nearly all actives have a fitted effect of over 65% in size
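IDH1-R132H (0.5 ug/mL dispensed) in pH 7.5 Tris buffer was preincubated 30 min with compound, then given a substrate mix of 0.016 mM NADPH and 2 mM alpha-KG for 80 min at room temperature; remaining NADPH was read by diaphorase/resazurin fluorescence.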
* marks the source's active call; other numbers are inactive results; u = inconclusive; x = not tested or not shown; ! = repeats disagree; [ ] = dose if it differs, or a comment. Most compounds without a hit are left out; they make up all but 2.7% or so of the library. Unless noted, calls come from the whole dose curve; as a rule, active = well fitted curve in the direction sought with a large enough effect; inconclusive = small, poorly fitted or top-dose-only effect, or another doubt; inactive = no such curve, though single readings can be large; an effect the other way counts as inactive or inconclusive.

SMILES	Nrf2 block	LDHA inh	A549 tox	12-LOX inh	Nrf2 activator	mIDH1 inhibitor
O=C(CC1(O)C(=O)Nc2cc(Cl)cc(Cl)c21)c1ccccc1O (centres undefined)	-27.1%	16.1	-13.1%	0.0%	15.8µM*	6.6%
O=C(CSc1ccc(-c2cccs2)nn1)Nc1cccc(F)c1	20.6µM*	-6.8	-0.2%	-10.1%	6.9%	0.0%
COc1ccc(/C=C/C(=O)c2ccc3c4c(cccc24)CC3)cc1OC	18.4µM*	-8.6	-2.5%	-11.3%	0.5%[9.22 µM]	5.7%
COCC(=O)Nc1nc2ccccc2s1	14.2%	-3.5	2.5%	-24.5%	0.8%	1.9%
CC1Cc2ccccc2N1C(=O)CN1CCC(n2nnc3cc(C(F)(F)F)ccc32)CC1 (centres undefined)	16.4µM*	-2.2	u	14.0%	3.9%	-4.3%
COc1ccc2c(c1)CC/C(=C\c1ccc(Br)o1)C2=O	x	28.6	x	22.4µM*	x	x
O=C(NC(=S)N1CCN(c2nc(-c3ccccc3)cs2)CC1)c1cncc(Br)c1	23.1µM*	-6.1	-21.7%	-19.6%	16.6%	-5.3%
Cc1ccc(F)cc1NC(=O)NCCc1coc(-c2ccccc2)n1	x	-7.2	x	-4.1%	x	x
CN(C)c1ccc(NC(=O)c2ccc(N(C)C)cc2)cc1	x	-14.8	x	u	x	x
CN1CCN(c2cc(-c3ccoc3)ncn2)CC1	x	x	x	11.2µM*	x	x
CC(C)n1c(=O)[nH][nH]c1=S	12.7%	-5.1	1.5%	35.5µM*	-0.5%	2.3%
O=C(CCNC(=O)C1CCCC1)NC1(c2ccccc2)CCC1	x	10.0	x	-67.2%	x	x
Cc1cccc(NS(=O)(=O)c2cc(C(=O)N3CCc4ccccc4C3)ccc2Cl)c1C	u	4.1	u	-1.2%	2.8%	3.6%
CSc1nn(Cc2ccc(F)cc2)c(N)c1S(=O)(=O)c1ccc(Cl)cc1	u	-2.6	-1.8%	u	-0.6%	-12.9%
S=c1[nH]c2cc(Cl)ccc2s1	-2.1%	-7.6	3.8%	44.7µM*!	-0.8%	5.2%
O=C(CSc1ccc(-c2ccccn2)nn1)Nc1ccc(F)c(F)c1	3.26µM*	-1.5	-8.2%	4.8%	4.1%	6.4%
O=C(Oc1ccc2c(=O)c(-c3ccc(Cl)cc3)coc2c1)C1CC1	x	2.6	x	1.3%	x	x
CCC(=O)N1CCN(c2ccnc3cc(Cl)ccc23)CC1	u	-11.3	0.4%	0.0%	0.3%	1.2%
Cc1ccc(SCc2ccc(C(=O)Nc3cc([N+](=O)[O-])ccc3C)cc2)cc1	14.6µM*	-8.8	-8.9%	9.4%	-0.3%	1.8%
CC1=C(C(=O)OC2CCCCCC2)C(c2c(Cl)cccc2Cl)CC(=O)N1 (centres undefined)	20.6µM*	-0.7	-10.1%	-31.6%	-2.6%	-27.4%
Cc1ccc2[nH]c(=O)c(CN(Cc3cccnc3)C(=O)c3cccnc3)cc2c1	x	9.4	x	5.7%	x	x
CC1CCC(Nc2ccc3cc(S(=O)(=O)N4CCCC4)ccc3n2)CC1 (centres undefined)	x	51.0	x	8.91µM*	x	x
O=c1[nH]c(/C=C/c2ccccc2)c([N+](=O)[O-])c(=O)[nH]1	-7.8%	-2.4	-6.9%	-4.6%	u	-22.6%
O=C(Nc1ccc(N2CCN(C(=O)c3ccc(Cl)cc3)CC2)cc1)c1ccc2c(c1)OCCO2	6.51µM*	-1.4	-10.9%	3.4%	-0.3%	2.1%
CN(CC(=O)Nc1ccc(Cl)cc1)C(=O)c1cccc(S(=O)(=O)N2CCN(Cc3ccccc3)CC2)c1	13µM*	-1.6	u	u	0.7%	-7.9%
SMILES	Nrf2 block	LDHA inh	A549 tox	12-LOX inh	Nrf2 activator	mIDH1 inhibitor
CCCN(CCC)CC1=C(C(=O)OCC)C(c2ccc(C)cc2)NC(=O)N1 (centres undefined)	x	-0.3	x	14.1µM*	x	x
COc1cc(/C=C2\SC(=O)N(c3cccc(Cl)c3)C2=O)cc([N+](=O)[O-])c1O	u	7.1	13µM*	u	-1.0%	22.3%
O=C(NCc1cccnc1)/C(=C/c1ccc(-c2ccc(Cl)cc2)o1)S(=O)(=O)c1ccccc1	20.6µM*	1.2	u	21.9%	u	0.9%
FC(F)(F)c1cccc(C2=NOC3(CCN(Cc4ccccc4)C3)C2)c1 (centres undefined)	x	x	x	6.6%[6.33 µM]	x	x
CC1(C)O[C@H]2C[C@@H]3[C@H]4CCC5=CC(=O)C=C[C@]5(C)[C@@]4(F)[C@@H](O)C[C@]3(C)[C@]2(C(=O)CO)O1	x	x	x	-25.8%[57.4 µM]	x	x
COc1ccc(OC)c(-n2c(-c3cccc(O)c3)n[nH]c2=S)c1	2.8%	-11.5	13.8%	3.55µM*	-0.4%	3.6%
O=C(CN1CCN(c2ccc([N+](=O)[O-])c3cnccc23)CC1)Nc1ccc(F)cc1	x	20.9	x	-2.5%	x	x
Cc1cc(NC(=O)C(C)Sc2nnc3c(Cl)cc(C(F)(F)F)cn23)no1 (centres undefined)	x	3.1	x	3.1%	x	x
N#CNC(=Nc1cccc(F)c1)SCc1cccc(F)c1	23.1µM*	-4.4	-9.0%	-15.1%	18.3%	-2.9%
COc1ccc(NC(=O)c2c(C)nn(Cc3ccccc3)c2Cl)cc1S(=O)(=O)N1CCOCC1	20.6µM*	-5.7	-18.0%	17.1%	1.5%	-3.8%
CN(C)C(=O)CSc1ccc(S(=O)(=O)N2CCCC2)cn1	1.4%	-9.4	0.8%	-19.1%	0.3%	-4.6%
Cc1cn2nc(C(=O)Nc3ccccc3F)cc2c(N(C)Cc2ccccc2)n1	x	x	x	22.1%	x	x
Cc1ccc2nc(-c3cc(C)sc3C)cc(C(=O)O)c2c1	x	8.0	x	u	x	x
Cc1cc(C)n2nc(-c3ccc(Br)cc3)cc2n1	u	-1.2	25.5%	11.8%	2.24µM*	2.3%
CCCCn1c(-c2csc(CC)c2)n[nH]c1=S	-10.7%	-10.9	1.0%	50.1µM*	1.2%	-6.6%
CCCOC(=O)c1c(-c2ccccc2)csc1NC(=O)c1ccoc1C	x	-2.6	x	-8.0%	x	x
COc1cccc(CN(C(=O)Cc2c[nH]c3ccccc23)C(C(=O)NC2CCCCC2)c2ccc(C)o2)c1 (centres undefined)	20.6µM*	0.7	u	-15.1%	5.4%	-19.8%
O=C(COC(=O)C(Cc1ccccc1)N1C(=O)C2C3CC(C(Br)C3Br)C2C1=O)c1ccc([N+](=O)[O-])cc1 (centres undefined)	x	4.7	x	29.1%	x	x
Cc1cc(C(C)(C)C)cc(C)c1Cn1c2[n+](c3ccc(C(F)(F)F)cc31)CCCCC2	u	-11.0	-16.8%	35.5µM*	-2.3%	-10.1%
Cc1cccc(CN2CCN(C(=O)c3cccc4ccccc34)CC2)c1	-22.9%	-9.6	1.0%	u	0.3%	3.5%
